For 36 compounds, outcome results are on record in PubChem BioAssay AID1053118 (Broad Institute, 2014).

Entries with a potency or affinity are not part of this list. The source made the active and inactive calls.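 The calls were made as follows: active = fitted half-maximal concentration for ATP signal loss at most twice the top valid dose; inconclusive = flat curve between -70 and -30%, or an invalid fit; inactive = flat within ±30%, wrong direction, or potency past limit.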

The nature of this test: HepG2 cell cytotoxicity, dose response, cytotoxicity control, cherry-picks, set 5 (AID 1053118). The following applies: HepG2 viability, ATP luminescence, 72 h; series mostly up to 26 µM.
Take `N#Cc1ccc(-c2ccc3c(c2)[C@H]2[C@H](CCN2S(=O)(=O)c2cccc(F)c2)[C@H](CO)N3)cc1`: the compound was classed as inactive.

Consider `C[C@H]1CN([C@@H](C)CO)C(=O)c2cc(-c3ccccc3)cnc2O[C@H]1CN(C)Cc1ccccc1`, for which the result was inactive.

Regarding `COc1cccc(S(=O)(=O)N2CC[C@@H]3[C@H]2c2cc(-c4ccc(C#N)cc4)ccc2N[C@@H]3CO)c1`, the outcome was inactive.

Consider `COC(=O)c1c(NC(=O)CN2CCN(c3ccccc3Cl)CC2)sc(C)c1C`, for which the outcome was inactive.

For the compound `CO[C@H]1CN(C)C(=O)c2cc(NC(=O)Nc3cc(Cl)cc(Cl)c3)ccc2OC[C@@H](C)NC[C@@H]1C`, the result was inactive.

For `CC(C)NC(=O)N(C)C[C@H]1Oc2ccc(NC(=O)CCN3CCOCC3)cc2C(=O)N([C@H](C)CO)C[C@@H]1C`, the result was inactive.

Turning to `C[C@@H]1CN([C@H](C)CO)C(=O)c2cc(-c3ccccc3)cnc2O[C@@H]1CN(C)C(=O)c1cccc(F)c1`, the compound was called inactive.

As to `O=S(=O)(c1ccccc1F)N1CC[C@@H]2[C@H](CO)Nc3ccc(-c4cccc(F)c4)cc3[C@@H]21`, the call was inactive.

Turning to `C[C@@H]1CN([C@@H](C)CO)C(=O)c2cc(-c3ccccc3)cnc2O[C@H]1CN(C)C(=O)c1cccc(F)c1`, the outcome was inactive.

On to `C[C@@H]1CN([C@@H](C)CO)C(=O)c2cc(-c3ccccc3)cnc2O[C@@H]1CN(C)C(=O)c1cccc(F)c1`, for which the result was inactive.

With `C[C@@H]1CN([C@H](C)CO)C(=O)c2cccc(NC(=O)Nc3ccc(C(F)(F)F)cc3)c2O[C@H]1CN(C)C(=O)Nc1cccc2ccccc12`, the result was inactive.

Regarding `C[C@@H]1CN([C@@H](C)CO)C(=O)c2cc(-c3ccccc3)cnc2O[C@@H]1CN(C)Cc1ccccc1`, the call was inactive.

In the case of `CCCc1cc(C(=O)OC)c(NC(=O)CCC(=O)O)s1`, the result was inactive.

With `O=C(CN1CCCC1)Nc1ccc(Oc2ccc(NC(=O)CN3CCCC3)cc2)cc1`, the outcome was inactive.

As for `CCOC(=O)C1=C(C)Nc2nc3ccccc3n2C1c1ccncc1` (stereo unspecified), the call was inactive.

For `Cc1cccc(NC(=O)Nc2ccc(S(=O)(=O)Nc3onc(C)c3C)cc2)c1`, the compound was classed as inactive.

For the compound `O=C(Nc1ccccc1F)N1C[C@@H]2[C@H](c3ccccc31)[C@H](CO)N2C(=O)C1CCOCC1`, the result was inactive.

Take `COc1ncccc1C(=O)NC1CCCc2c1cnn2-c1ccc(C)c(C)c1` (stereo unspecified): the outcome was inactive.

For the compound `O=S(=O)(c1ccccc1F)N1CC[C@@H]2[C@H]1c1cc(-c3cccc(F)c3)ccc1N[C@@H]2CO`, the result was inactive.

Regarding `C[C@H](O)C#Cc1ccc2c(c1)O[C@@H](CN(C)C)[C@H](C)CN([C@@H](C)CO)S2(=O)=O`, the compound was called inactive.

Take `O=C(OCC(O)C(O)COC(=O)c1ccccc1)c1ccccc1` (stereo unspecified): the compound was classed as inactive.

As for `CSc1ccccc1C(=O)C1CCCN(C(=O)CCc2cccnc2)C1` (stereo unspecified), the outcome was inactive.

Take `COC(=O)c1cn(CC(=O)NCc2ccco2)c2ccccc12`: the outcome was inactive.

Take `N#C[C@@H]1[C@H](c2ccccc2C2=CCCCC2)[C@H](CO)N1S(=O)(=O)c1ccccc1`: the result was inactive.

In the case of `COc1cccc(-c2ccc3c(c2)[C@@H]2[C@@H](CCN2S(=O)(=O)c2cccc(OC)c2)[C@@H](CO)N3)c1`, the result was inactive.

Take `COc1ccc(C)cc1N(CC(=O)Nc1cccc(N(C)S(C)(=O)=O)c1)S(C)(=O)=O`: the call was inactive.

As to `COC(=O)C[C@@H]1CC[C@@H]2[C@H](COc3ccc(NC(=O)Cc4cccs4)cc3C(=O)N2C)O1`, the outcome was inactive.

For the compound `CC(=O)Nc1cccc(-c2ccnc3c2CC(C)(C(=O)Nc2cccc(C(F)(F)F)c2)O3)c1` (stereo unspecified), the result was inactive.

On to `C[C@@H]1CN([C@H](C)CO)C(=O)c2cc(NC(=O)C3CCCCC3)ccc2O[C@@H]1CN(C)Cc1ccc(-c2ccccc2)cc1`, for which the compound was called inactive.

In the case of `CCOc1ccccc1NC(=O)c1c(NC(=O)CCC(=O)O)sc2c1CCCCC2`, the call was inactive.

For the compound `N#Cc1ccc(-c2ccc3c(c2)[C@@H]2[C@@H](CCN2S(=O)(=O)c2ccccc2F)[C@H](CO)N3)cc1`, the result was inactive.

Consider `CC(C)(C)[S@@](=O)N1Cc2cc(C(=O)NCc3ccccc3F)nc(-c3cccc(-c4ccncc4)c3)c2[C@H]1CCO`, for which the call was inactive.

As to `N#Cc1ccc(-c2ccc3c(c2)[C@@H]2[C@@H](CCN2S(=O)(=O)c2cccc(F)c2)[C@@H](CO)N3)cc1`, the compound was classed as inactive.

Consider `COc1ccccc1CC(=O)OC(C)C(=O)Nc1ccc(S(=O)(=O)N2CCCCC2)cc1` (stereo unspecified), for which the call was inactive.

For `Cc1oc2ccc(O)cc2c1C(=O)c1ccc(Br)cc1`, the result was inactive.

Take `C[C@H]1CN([C@@H](C)CO)C(=O)c2cc(-c3ccccc3)cnc2O[C@@H]1CN(C)C(=O)c1cccc(F)c1`: the call was inactive.
